# High-throughput results (PubChem)
# Hits are enriched below; roughly 2.4% of the tested compounds scored in any of these assays.
# CHRM1 PAM = potentiates human M1 receptor response to acetylcholine. activation, % at 3 µM. actives 0.088% (n = 360,000). AID 588819. CHO-K1 hM1, Fluo-8 calcium fluorescence, ACh EC20; 0% = ACh EC20, 100% = maximal ACh. P11229; in the data active = activation above about 19%, passing the limit was not always enough
# Target sequence (P11229 whole entry, looked up): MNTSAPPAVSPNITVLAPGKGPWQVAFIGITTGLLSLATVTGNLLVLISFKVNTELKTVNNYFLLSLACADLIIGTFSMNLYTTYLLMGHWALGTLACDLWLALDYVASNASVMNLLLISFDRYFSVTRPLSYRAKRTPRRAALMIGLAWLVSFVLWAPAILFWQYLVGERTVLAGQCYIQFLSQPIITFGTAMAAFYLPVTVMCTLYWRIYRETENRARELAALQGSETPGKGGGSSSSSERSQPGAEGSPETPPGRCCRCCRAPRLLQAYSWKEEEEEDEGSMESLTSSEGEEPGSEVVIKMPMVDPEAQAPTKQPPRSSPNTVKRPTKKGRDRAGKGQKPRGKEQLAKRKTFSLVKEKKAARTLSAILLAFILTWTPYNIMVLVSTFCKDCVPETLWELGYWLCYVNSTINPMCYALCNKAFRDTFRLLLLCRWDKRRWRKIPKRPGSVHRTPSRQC
# CHRM1 antagonist = blocks human M1 muscarinic receptor; P11229; CHO-K1 hM1, Fluo-8 calcium fluorescence, ACh EC80 antagonist; inhibition, % at 3 µM; actives 1.3% (n = 360,000);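 active = percent inhibition above its own plate's cutoff, namely the mean of that plate's compound wells plus 3 SD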;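 note: peak over basal fluorescence ratio during 140 s after agonist addition; 0% = ACh EC80 plus DMSO and 100% = DMSO alone without agonist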
# M1 ag = activates human CHRM1 receptor. activation, % at 3 µM. CHO-K1 hM1, Fluo-8 calcium fluorescence, agonist mode; 0% DMSO, 100% acetylcholine EC100. actives 0.33% (n = 360,000);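 active = activation above the run's mean compound activation plus 3 SD, cut at about 16% in these data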;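 note: peak over basal fluorescence ratio within a 140 s kinetic read after compound addition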
# CHO-K1 Ca PAM = M1 PAM counterscreen hit in parental CHO-K1 cells; actives 0.02% (n = 360,000); ATP EC20, Fluo-8 calcium fluorescence; 0% at ATP EC20, 100% at ATP max; activation, % at 3 µM;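 active = activation above the run cutoff, the mean activation of all test compounds plus 3 SD, cut at about 40% in these data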;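 note: peak over basal fluorescence ratio in a 140 s read after ATP addition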
# M1 ag parental = M1 agonist counterscreen hit in parental CHO-K1 cells | Fluo-8 calcium fluorescence; scaled to maximal ATP response, vehicle zero | activation, % at 3 µM | actives 0.48% (n = 360,000) | AID 602248; in the data active = activation above about 15%;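 note: untransfected CHO-K1 host cells lacking M1 receptor as counterscreen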
# CHO-K1 Ca antag = counter-screen for M1 antagonists: effect in parental CHO-K1 cells; ATP-induced calcium, Fluo-8 fluorescence; inhibition, % at 3 µM; actives 0.6% (n = 360,000); AID 602250;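 active = inhibition above a per-plate cutoff, the plate's mean sample inhibition plus 3 SD, cut at about 24% in these data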;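 note: 0% = DMSO plus EC80 ATP and 100% = DMSO alone without ATP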
# The depositor's hits bear a star; . = not tested or not shown.
SMILES,CHRM1 PAM,CHRM1 antagonist,M1 ag,CHO-K1 Ca PAM,M1 ag parental,CHO-K1 Ca antag
OC(COC(c1ccc(Cl)cc1)c1ccc(Cl)cc1)CN1CCc2ccccc2C1 (stereo not drawn),-3.0,3.6,-6.8,28.7,16.0*,-6.7
CCCN1C2CCCC1CC(NC(=O)c1ccccc1OCC)C2 (stereo not drawn),-9.1,20.4,-4.8,17.7,-0.1,-6.8
CCC(=O)c1ccc(N2CCN(C(=O)c3cccs3)CC2)c(F)c1,6.4,-12.1,-1.1,-10.4,3.3,25.5*
COc1ccc(NS(=O)(=O)c2ccc(NC(=S)NC(=O)C(C)C)cc2)cc1,4.3,2.0,19.5*,14.0,7.9,-1.3
Cn1c(=O)c(C#N)c(-c2ccc(F)cc2)c2cc(C(=O)c3cc(Cl)cc(Cl)c3O)cnc21,-11.8,31.4*,3.5,-11.1,14.2,12.1
O=C(Nc1ccccc1)c1cc(S(=O)(=O)Nc2cccnc2)ccc1Cl,9.4,-19.6,-0.8,-20.0,0.4,17.0
Cc1cc(NC(=O)C2CC(=O)N(c3cccc(Cl)c3)C2)no1 (stereo not drawn),1.6,-5.5,-4.6,9.1,15.6*,2.8
COc1ccc(-n2c(C)c(C)c3c(N)ncnc32)cc1,14.8,-10.8,-5.2,9.7,0.6,-12.5
CCOC(=O)C1(Cc2ccccc2)CCCN(C(=O)c2cnn(CC)c2)C1 (stereo not drawn),6.0,-6.9,-2.5,6.2,6.5,28.7*
CC1CN(C(=O)CN(C)S(=O)(=O)c2ccc3ccccc3c2)CC(C)O1 (stereo not drawn),-6.5,8.3,-4.8,5.8,5.4,6.5
NC(=O)C1CCN(Cc2ccc(OCc3ccccc3)cc2)CC1,-17.4,27.0,-9.5,8.4,0.5,3.1
CCOc1ccccc1NC(=O)C(c1ccccc1)N1CCN(C(=O)c2ccco2)CC1 (stereo not drawn),8.9,-8.4,4.2,23.0,3.2,-18.6
Brc1cc2c(cc1Br)OCCOCCOCCOCCO2,2.2,-8.9,-6.5,9.5,0.8,-0.2
O=C(CCc1ccccn1)N1CCCC(Nc2cccc(F)c2)C1 (stereo not drawn),8.1,-0.6,27.1*,11.8,0.8,-1.8
CC(=O)c1cccc(S(=O)(=O)N2CCC(C(=O)OC3CCOC3=O)CC2)c1 (stereo not drawn),-11.2,26.9*,-1.9,-11.4,0.4,13.9
Nc1cc(Cl)ccc1C(=O)OCC(=O)N1CCOCC1,5.5,-6.0,-3.4,8.8,1.1,-13.8
CC1(C)C2CCC(C2)C1(C)NC(=O)C[N+](C)(C)C (stereo not drawn),10.7,-3.9,5.4,0.9,22.9*,-7.0
CCOc1cccc(-c2c(C(=O)N/N=C(\C)c3cccs3)nnn2-c2nonc2N)c1,3.8,-0.3,31.5*,28.8,6.4,-17.4
O=C(NCCCN1CCCC1)c1ccc2c(c1)N(Cc1ccccc1F)C(=O)c1ccccc1S2=O (stereo not drawn),-20.0,33.3*,-6.0,-8.6,0.4,1.2
N#Cc1c(N)[nH]c(=S)c(C#N)c1-c1ccccc1,5.4,-2.7,-3.6,-3.6,0.2,24.1*
CC(=O)Nc1ccc(C(=O)OCC(=O)N(c2ccccc2)C2CCS(=O)(=O)C2)cc1 (stereo not drawn),-8.3,26.3,0.4,6.1,0.4,2.0
COc1ccc2nc(NC(=O)CN3CCOCC3)sc2c1,-11.9,10.2,-1.9,-6.8,-0.2,25.7*
O=C(O)C1CCC(NSc2ccccc2[N+](=O)[O-])CC1 (stereo not drawn),16.4,-9.9,-0.4,-1.9,0.0,-2.9
CN(C)CCC1Sc2ccccc2Oc2ccccc21 (stereo not drawn),-22.1,47.9*,-4.0,13.7,0.6,-6.1
Cn1c(-c2ccc3c(c2)OCO3)cnc1NCc1cccc(Cl)c1,-21.2,73.7*,-4.5,9.1,0.7,0.1
SMILES,CHRM1 PAM,CHRM1 antagonist,M1 ag,CHO-K1 Ca PAM,M1 ag parental,CHO-K1 Ca antag
COC(=O)c1ccc(N2CCOCC2)c(NC(=O)Nc2cccc(OC)c2)c1,4.9,-6.2,-4.4,-7.7,0.4,14.2
C#CC[N+](C)(C)CCCCCCCCCC,-16.8,20.6,-8.2,20.2,-0.2,0.4
CCN(CC)CCSc1nc(O)c(-c2ccccc2)c(=O)n1-c1ccccc1,6.1,-12.6,-6.0,14.4,0.0,-15.3
CCOc1ccc(NS(=O)(=O)c2ccc(C(=O)N(C)CC(=O)Nc3ccc(OC)cc3)cc2)cc1,6.1,-8.5,-0.8,-9.9,0.3,4.9
CCCCn1c(/N=C/c2ccc(N(C)C)cc2)nc2ccccc21,20.7*,-23.4,2.3,-1.9,0.4,15.1
CCCCNc1c(-c2ccc(SC(C)CC)c(OC)c2)nc2ccc(C)cn12 (stereo not drawn),-21.9,43.9*,-7.1,0.3,2.2,8.8
CC(=O)Nc1ccc(NC(=O)C(C)OC(=O)CSc2ccc(Br)cc2C)cc1 (stereo not drawn),6.5,-0.6,-1.6,5.0,1.3,5.7
Cc1ccc2c(c1)NC(=O)C(CC(=O)NCCN(CC(C)C)CC(C)C)O2 (stereo not drawn),-18.6,27.5*,-13.9,16.5,0.5,0.3
O=C(c1ccco1)N1CCN(c2ccc(Cl)cc2)CC1,6.1,-11.1,11.8,15.2,0.9,-6.9
CC(C)CC1OC(C)Cc2[nH][nH]c(=O)c21 (stereo not drawn),.,.,.,20.5,1.8,-13.2
COc1cc(C2Nc3ccccc3C(=O)N2NS(C)(=O)=O)c([N+](=O)[O-])cc1OC (stereo not drawn),27.3*,-4.0,-3.1,7.4,-0.2,-7.4
CCCCNS(=O)(=O)NC(=O)C1=C(N2CCCC2)COC1=O,-12.6,25.9,-6.6,-20.9,-0.6,26.7*
CC(C)(CO)NCc1cc(Br)ccc1OCc1ccccc1,5.3,-0.6,-10.2,13.5,1.2,-21.0
Cc1ccc2c(c1)CCCN2CC(=O)Nc1cccc(S(=O)(=O)N2CCCC2)c1,-17.2,32.4*,-8.1,-16.0,0.7,-3.2
CCOc1ncccc1C(=O)Nc1ccc(S(=O)(=O)N2CC(C)CC(C)C2)cc1 (stereo not drawn),-0.5,2.4,-0.8,-1.1,0.0,-11.7
Cc1ccc(COc2ccc(CNCCCN3CCCCCC3=O)cc2)cc1,-32.6,46.1*,-10.1,11.5,5.3,-13.9
